This is part of a sample that, as a whole, favours compounds with a hit. Of some 83,000 tested, about 20% had one in any assay.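 In brief: 96-well plates, 48 h treatment, single concentration, percent growth endpoint.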 The source made the active and inactive calls. The calls were made as follows: active = growth percent below 10; inactive = the rest.
Legend:
Experiment in all cases: NCI-60 one-dose screen, 48 h (100 = growth as untreated, 0 = no growth, -100 = all killed)
Settings in all cases: 10 µM unless noted
HCT-15 colon = test system: HCT-15 colon
HT29 colon = test system: HT29 colon
SNB-75 CNS = test system: SNB-75 CNS
SNB-19 CNS = test system: SNB-19 CNS
U251 CNS = test system: U251 CNS
PC-3 prostate = test system: PC-3 prostate
SK-MEL-5 melanoma = test system: SK-MEL-5 melanoma
UACC-62 melanoma = test system: UACC-62 melanoma
LOX IMVI melanoma = test system: LOX IMVI melanoma
SK-MEL-28 melanoma = test system: SK-MEL-28 melanoma

Measured: growth

O=C(/C(=C/c1ccc([N+](=O)[O-])cc1)SCc1ccccc1)c1ccc(Cl)cc1
inactive: HCT-15 colon 34.3% | HT29 colon 52% | SNB-75 CNS 85% | SNB-19 CNS 70.6% | U251 CNS 61.6% | PC-3 prostate 60.9% | SK-MEL-5 melanoma 73% | LOX IMVI melanoma 32.6% | SK-MEL-28 melanoma 94.6%
active: UACC-62 melanoma 9.57%

Cc1cc(C)cc(Nc2nccc(-c3c(-c4ccc(F)cc4)ncn3C3CCNCC3)n2)c1
inactive: SNB-75 CNS 17% | SNB-19 CNS 27.5% | U251 CNS 13.1% | PC-3 prostate 15.4%
active: HCT-15 colon 9.67% | HT29 colon -0.976% | SK-MEL-5 melanoma -87.6% | LOX IMVI melanoma -81.3% | SK-MEL-28 melanoma -34.7%

Cc1nccc2c3ccc(OCc4cn(-c5ccc(Br)cc5)nn4)cc3n(CC(C)C)c12
active: HT29 colon 4.32%
inactive: HCT-15 colon 36.4% | SNB-75 CNS 89.5% | SNB-19 CNS 59.6% | U251 CNS 36.9% | PC-3 prostate 30.7% | LOX IMVI melanoma 52.2% | SK-MEL-28 melanoma 67.2%

COc1cc(/C=C/C(=O)c2cccs2)ccc1OCc1ccc(Cl)nc1
inactive: HCT-15 colon 62.5% | HT29 colon 97.3% | SNB-75 CNS 119% | SNB-19 CNS 66.6% | U251 CNS 35.3% | PC-3 prostate 69% | SK-MEL-5 melanoma 87.2% | LOX IMVI melanoma 27.2% | SK-MEL-28 melanoma 92%

Nc1c(C(=O)Nc2ccccn2)sc2nc3c(cc12)C(=O)CCC3
inactive: HCT-15 colon 28.5% | HT29 colon 12.4% | SNB-19 CNS 28.2% | U251 CNS 29.5% | PC-3 prostate 37.9% | UACC-62 melanoma 34.9% | LOX IMVI melanoma 44.4% | SK-MEL-28 melanoma 56.4%
active: SNB-75 CNS 8.84%

CSc1cccc(NC(=O)Nc2nc3c(C)cccc3s2)c1
inactive: HCT-15 colon 97.9% | HT29 colon 99.5% | SNB-75 CNS 76.7% | SNB-19 CNS 98.2% | U251 CNS 98.9% | PC-3 prostate 95.7% | UACC-62 melanoma 78.3% | LOX IMVI melanoma 97.5% | SK-MEL-28 melanoma 112%

COc1cc(/C=N/Nc2nc(-c3ccc(F)cc3)c(C#N)c(N3CCOCC3)n2)ccc1O
inactive: HCT-15 colon 99.9% | HT29 colon 96% | SNB-75 CNS 84% | SNB-19 CNS 92.9% | U251 CNS 97.6% | PC-3 prostate 96.4% | UACC-62 melanoma 99% | LOX IMVI melanoma 107% | SK-MEL-28 melanoma 99.9%

COC(=O)/C=C1\SC(=Nc2cccc(Cl)c2)N(CCc2c[nH]c3ccccc23)C1=O
inactive: HCT-15 colon 29% | SNB-75 CNS 84.5% | SNB-19 CNS 54.4% | U251 CNS 41.1% | PC-3 prostate 31.8% | UACC-62 melanoma 18.3% | SK-MEL-28 melanoma 64.8%
active: HT29 colon 8.6% | LOX IMVI melanoma 5.31%

COc1ccc2nc(-c3ccc(Cl)cc3)cc(C(=O)N3N=C(c4ccc(N)cc4)CC3c3ccccc3)c2c1 (stereo unspecified)
inactive: HCT-15 colon 26.7% | HT29 colon 19.6% | SNB-75 CNS 44.3% | SNB-19 CNS 49.6% | U251 CNS 50.7% | PC-3 prostate 35.9% | LOX IMVI melanoma 40.4% | SK-MEL-28 melanoma 61.7%

O=[N+]([O-])c1ccc(Oc2ccc(-c3ccccc3)cc2)cc1
inactive: HCT-15 colon 81.8% | HT29 colon 76.6% | SNB-75 CNS 93.5% | SNB-19 CNS 94% | U251 CNS 88.5% | PC-3 prostate 75.8% | UACC-62 melanoma 63% | LOX IMVI melanoma 96.3% | SK-MEL-28 melanoma 105%

CCOCc1nc2ccccc2c(=O)[nH]1
inactive: HCT-15 colon 97.2% | HT29 colon 95.9% | SNB-75 CNS 99.2% | SNB-19 CNS 101% | U251 CNS 102% | SK-MEL-5 melanoma 104% | UACC-62 melanoma 102% | LOX IMVI melanoma 99.8% | SK-MEL-28 melanoma 106%

CCOC(=O)C1=C(C)n2nc(CC#N)c(C#N)c2NC1c1ccc(CC)cc1 (stereo unspecified)
inactive: HCT-15 colon 99.6% | HT29 colon 107% | SNB-75 CNS 88.5% | SNB-19 CNS 106% | U251 CNS 101% | PC-3 prostate 90.8% | SK-MEL-5 melanoma 96.6% | LOX IMVI melanoma 92.7% | SK-MEL-28 melanoma 103%

CCc1n(Cc2ccc3ccccc3c2)c2ccccc2[n+]1Cc1ccc2ccccc2c1
inactive: HCT-15 colon 101% | HT29 colon 25.3% | SNB-75 CNS 59% | SNB-19 CNS 45.3% | U251 CNS 34.4% | PC-3 prostate 52.9% | UACC-62 melanoma 50.6% | LOX IMVI melanoma 63.7% | SK-MEL-28 melanoma 69.8%
